Paper PMC12136788
Whole data set: some 24,000 sequences, median “enrichment r” near 0.99, cut for the highest 2% near 3.7. This excerpt belongs to a sample that is enriched for the highest values.

T1: UNK ZnF1-3 (human, UniProt Q9C0B0 31-174)
T1 sequence: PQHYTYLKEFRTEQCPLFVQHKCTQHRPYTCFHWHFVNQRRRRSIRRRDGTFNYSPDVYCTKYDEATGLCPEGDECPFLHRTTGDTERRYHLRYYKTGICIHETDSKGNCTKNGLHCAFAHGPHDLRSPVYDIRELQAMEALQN

B1: chr1:153198750:153198751:+_ENSMUSG00000023150_ENSMUST00000023918|perfect_dup|FALSE|FALSE (ssRNA)
RNA: GGGAGUUCUACAGUCCGACGAUCUUCUGGAUUGAGAUCAUCAAAUUUAACGUGAGAAAUUCCAUGAGGAUCACUAUCACUAUUAAAGAUUUCAAAUAAAUAGGGACUGCAGCAAGCUAGCACUGCUCUGUGUGCUAACAUUUCCAACAGAGGAUUGAGCAUCA
B2: chr2:39006174:39006175:+_ENSG00000152147_ENST00000409566|hu_mus|FALSE|FALSE (ssRNA)
RNA: GGGAGUUCUACAGUCCGACGAUCUACUCCUUCUCACAGGCUAUCACUCUCACUUCUUUAUAAACGUAAUCUUCCCAUUCUAAGGGGCUUUUCUUCAUCCAUUCGCUCAUGGUUACCAGUUGCCCAGAUUCUUUCUAGAUGACUCAACAGAGGAUUGAGCAUCA
B3: 8805033_8805153_1671_3pUTR_ENSMUSG00000021147_ENSMUST00000021572|mouse|control|control (ssRNA)
RNA: GGGAGUUCUACAGUCCGACGAUCAACUUGGAGCUAAGGAACAUCAGUGACUUAUUUUUCUUGUAACAGUGCAGGAAUAUUGAUGUUCCACCCAAUAGCUUGCCUAUCGAACCCACAGGUAAAUAGAUUGCAUAUGGGGUGGUCCAACAGAGGAUUGAGCAUCA
B4: chr2:46850943:46850944:+_ENSG00000119878_ENST00000238892|hu_hu|FALSE|FALSE (ssRNA)
RNA: GGGAGUUCUACAGUCCGACGAUCGUAGGCACAGCCCUGGCAGUAAUGAGAACCUGGUUGGUGCACAGAACUUUUACAAAUUCUACAAGUGGAGAACUUAUUCUUUCCAUAUGGAUCAAAUCUUGCUUUUUUUGAAGUCAAAGCCAACAGAGGAUUGAGCAUCA
B5: 72481967_72485090_997_CDS_ENSMUSG00000030516_ENSMUST00000102592|mouse|control|control (ssRNA)
RNA: GGGAGUUCUACAGUCCGACGAUCUGCUGCCAAACUAUCUUGUGAAAUUUCCUUUACAAAUAUAUGGCUGGCCAAUCGAAGACCAUAUUCUUCAUUUUUCCGAGACUUCACCAGUGUGACCUUGGUGGGCUUUGCGGGCUGACUCAACAGAGGAUUGAGCAUCA
B6: chr11:86070927:86070928:-_ENSMUSG00000018068_ENSMUST00000018212|mus_mus|FALSE|FALSE (ssRNA)
RNA: GGGAGUUCUACAGUCCGACGAUCUGGCACCAACAGUGCCGUCGACAGAGCGAGAAUCAGAAUGGGGACACUGCAAAAAAAAAAAAAAAAGUAAAAAGGAAAGGGAAAAAAAAGGGAGAAGCAACCAGGAGAGAGGGGAAAGCACAACAGAGGAUUGAGCAUCA
B7: chr4:128986876:128986877:-_ENSMUSG00000057236_ENSMUST00000102598|mus_mus|motif|central (ssRNA)
RNA: GGGAGUUCUACAGUCCGACGAUCGAUGGUGAGACAGGUCAACCAAAAUGGAGAUGGCAUCAAACUAUAGUGGUCAAAGACGGACCCCUAAAAAAGCAACUUUUAUCAAGGAUUAAUUUAAUCUUAAAAACAAACACAAACUAGCAACAGAGGAUUGAGCAUCA
B8: chr3:148802587:148802588:-_ENSG00000071794_ENST00000310053|hu_mus|hu_hu_hu_mus_False|18_58 (ssRNA)
RNA: GGGAGUUCUACAGUCCGACGAUCUCCAACAACUUGUCCUCUCAUAGUUCCAAAUAAAACCAAAUCUUGCUCUUCAUCACUAGUUAGGAAGUCAUCUGGAGGAAUAAUGUCUUGGAAUUCAAAACGUGGCAAGAAAGUUGAGUACAACAGAGGAUUGAGCAUCA
B9: chr7:141438946:141438947:+_ENSG00000106028_ENST00000265304|hu_mus|hu_hu_hu_mus_True|8_98 (ssRNA)
RNA: GGGAGUUCUACAGUCCGACGAUCGACGAAAUACCUGACAGGUCUUCCUUCGAAACAUGGCUUCUGUUUUUCUUACAACCUAAUCUUUAGGCUUUUCCUAAAGGAAAGAAAGAAAAGAGAAAAAUGAGCAGGGGAUCAACUACACAACAGAGGAUUGAGCAUCA
B10: chr18:46664354:46664355:-_ENSMUSG00000033319_ENSMUST00000036226|mus_hu|FALSE|FALSE (ssRNA)
RNA: GGGAGUUCUACAGUCCGACGAUCGGAAAAAACUGUAGUAGAAAUGGUUAGGACAAACAAUAAAGUAGAAACAGGGGGGAAACUUGAGAAGAGAAGAAAGAAGCAAGAAAAAAAGACUUUCAAUUGUAUAAAAUUCACAAACCACAACAGAGGAUUGAGCAUCA
B11: chr16:45711415:45711416:-_ENSMUSG00000022658_ENSMUST00000096057|mus_mus|FALSE|FALSE (ssRNA)
RNA: GGGAGUUCUACAGUCCGACGAUCAUUAGGAUACGUUCUGUGAGUCAAGGAGAGAAACUUUUUGGCAAAUAAAUAAAUAAAUAAUCAAACAAACCAAGACCUUAGGGCACAGGAGGUCAGAGAGGAAAGGGAGUCUUUGCAUAGCAACAGAGGAUUGAGCAUCA
B12: chrX:71549400:71549401:+_ENSMUSG00000019087_ENSMUST00000019231|mus_hu|mus_mus_mus_hu_False|8_58 (ssRNA)
RNA: GGGAGUUCUACAGUCCGACGAUCGCAGUAGGAAGAGGGAAGCUCUUCAGUCCAGUGCGCUGCAGGGUGGGAAAGCACAACCUAGACCACCGUCCCACCCUCAACCCCCCCACUGGCACAGGGUCACAUCUGGGUCAUCAAAGACAACAGAGGAUUGAGCAUCA
B13: chr10:112362727:112362728:-_ENSMUSG00000074748_ENSMUST00000099276|mus_mus|FALSE|FALSE (ssRNA)
RNA: GGGAGUUCUACAGUCCGACGAUCGAUCCCAGCAUGCGAUAAUGCCAGGUAGUGGCCCCUGGGCAUGCGAUGGUGGGAACUAAUUUACUGAAGAAAAAAGCACAAACCACAGAAAAUGUAAAGAACCCCUUCCCCCUAUACACACAACAGAGGAUUGAGCAUCA
B14: chr7:97110809:97110810:-_ENSMUSG00000030619_ENSMUST00000107234|mus_mus|FALSE|FALSE (ssRNA)
RNA: GGGAGUUCUACAGUCCGACGAUCACAAGACUUGGAAAGUAUCAAAUCGCCUAACCAUCGCACACAAUCAACAUAAUUCCUAUGUAUGUCUCUGGUAGAAAAGUCAGGAAAGUGGAUUUUCUGGGAAAUAAAUGGCCUGUUAGUCAACAGAGGAUUGAGCAUCA
B15: chrX:71549400:71549401:+_ENSMUSG00000019087_ENSMUST00000019231|mus_hu|mus_mus_mus_hu_False|8_88 (ssRNA)
RNA: GGGAGUUCUACAGUCCGACGAUCGCAGUAGGAAGAGGGAAGCUCUUCAUCCACUGUCGCUGCAGGGUGGGAAAGCAACAACACGGACACCGUCCCACCCUCAACCCCCCCACUGGCACAGGGUCACAUCUGGGUCAUCAAAGACAACAGAGGAUUGAGCAUCA
B16: chr4:88365945:88365946:-_ENSMUSG00000070923_ENSMUST00000094993|mus_mus|motif|central (ssRNA)
RNA: GGGAGUUCUACAGUCCGACGAUCACUUGUAUAGCCAUUUACUAAACAAUAUCAAGCCAAACCAAAAAAAAAAAAGGGUCGGAGUUACCUUUUUGUCUAUUAACUGUAGCAAUAAGGAGAAACAAUACAAGGGGAUGAACAAGACAACAGAGGAUUGAGCAUCA

Target: T1, UNK ZnF1-3
Test: nsRBNS (natural sequence RNA bind-n-seq); RBNS binding buffer (assumed for nsRBNS): 25 mM Tris pH 7.5, 150 mM KCl, 3 mM MgCl2, 0.01% Triton X-100, 500 ug/ml BSA, 20 U/ml SUPERase-In, 4 C; UNK is unkempt and MSI1 is Musashi-1; names of the RNAs are library labels; protein concentration not given here; high values mean tight binding

Point of comparison: B2, binding signal 0.786 enrichment R. Against it:
- B1 — higher, 5.29 enrichment R
- B3 — lower, 0.759 enrichment R
- B4 — higher, 0.978 enrichment R
- B5 — lower, 0.579 enrichment R
- B6 — higher, 8.95 enrichment R
- B7 — higher, 4.74 enrichment R
- B8 — higher, 1.29 enrichment R
- B9 — lower, 0.543 enrichment R
- B10 — higher, 5.26 enrichment R
- B11 — higher, 3.91 enrichment R
- B12 — higher, 1.31 enrichment R
- B13 — higher, 1.77 enrichment R
- B14 — higher, 1.38 enrichment R
- B15 — higher, 1.14 enrichment R
- B16 — higher, 1.54 enrichment R
